From PubChem BioAssay AID1159580 (chemical genetic matrix, 2015)
About 2,000 (36%) of roughly 5,500 compounds were called active. Another 18% or so got no clear call; they are omitted. Rule as the data show it: active = normalized growth mostly below about 0.91 (no sharp cut-off); inconclusive = no clear call, values can overlap the other calls; inactive = mostly above about 0.92. The list shows a part of the results.

Experiment: chemical genetic growth profiling, strain panel (AID 1159580);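 also: tested at 20 µM; growth read once vehicle control cultures reached saturation at 30 °C; 1 = growth at the plate median or of vehicle wells; lower values mean less growth of the strain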
Conditions: growth OD

Measured: normalized growth

NC(=O)N/N=C\c1ccc([N+](=O)[O-])o1
inactive: S. cerevisiae deletion strains, locus YJR066W, strain TOR1, stronger effect = lower value 0.911 | S. cerevisiae deletion strains, locus YKL009W, strain mrt4, stronger effect = lower value 0.979 | S. cerevisiae deletion strains, locus YKL068W, stronger effect = lower value 0.994 | S. cerevisiae deletion strains, locus YKL085W, strain MDH1 (second series), stronger effect = lower value 0.987 | S. cerevisiae deletion strains, locus YKL085W, strain MDH1, stronger effect = lower value 0.987 | S. cerevisiae deletion strains, locus YKL160W, strain elf1, stronger effect = lower value 0.983 | S. cerevisiae deletion strains, locus YKL190W, strain CNB1, stronger effect = lower value 1.02 | S. cerevisiae deletion strains, locus YKR001C, strain vps1, stronger effect = lower value 0.95 | S. cerevisiae deletion strains, locus YKR026C, strain gcn3, stronger effect = lower value 1 | S. cerevisiae deletion strains, locus YKR091W, strain srl3, stronger effect = lower value 0.991 | S. cerevisiae deletion strains, locus YLL001W, strain dnm1, stronger effect = lower value 0.995 | S. cerevisiae deletion strains, locus YLL026W, stronger effect = lower value 0.999 | S. cerevisiae deletion strains, locus YLL041C, strain sdh2, stronger effect = lower value 0.995 | S. cerevisiae deletion strains, locus YLR027C, strain aat2, stronger effect = lower value 1 | S. cerevisiae deletion strains, locus YLR039C, strain RIC1, stronger effect = lower value 1.03 | S. cerevisiae deletion strains, locus YLR058C, strain SHM2, stronger effect = lower value 0.994 | S. cerevisiae deletion strains, locus YLR102C, strain apc9, stronger effect = lower value 0.984 | S. cerevisiae deletion strains, locus YLR113W, strain HOG1, stronger effect = lower value 1 | S. cerevisiae deletion strains, locus YLR221C, strain rsa3, stronger effect = lower value 0.975 | S. cerevisiae deletion strains, locus YLR258W, strain gsy2, stronger effect = lower value 0.998 | S. cerevisiae deletion strains, locus YLR262C, strain YPT6 (second series), stronger effect = lower value 1.01 | S. cerevisiae deletion strains, locus YLR262C, strain YPT6, stronger effect = lower value 1.03 | S. cerevisiae deletion strains, locus YLR268W, strain sec22, stronger effect = lower value 0.969 | S. cerevisiae deletion strains, locus YLR320W, strain mms22, stronger effect = lower value 0.98 | S. cerevisiae deletion strains, locus YLR330W, strain CHS5, stronger effect = lower value 0.998 | S. cerevisiae deletion strains, locus YLR342W, strain FKS1 (second series), stronger effect = lower value 1.03 | S. cerevisiae deletion strains, locus YLR342W, strain FKS1, stronger effect = lower value 1 | S. cerevisiae deletion strains, locus YLR357W, strain rsc2, stronger effect = lower value 0.97 | S. cerevisiae deletion strains, locus YLR370C, strain arc18, stronger effect = lower value 0.997 | S. cerevisiae deletion strains, locus YLR371W, strain rom2, stronger effect = lower value 0.986 | S. cerevisiae deletion strains, locus YLR384C, strain iki3, stronger effect = lower value 1.01 | S. cerevisiae deletion strains, locus YLR418C, strain cdc73, stronger effect = lower value 0.904 | S. cerevisiae deletion strains, locus YML016C, strain PPZ1, stronger effect = lower value 1 | S. cerevisiae deletion strains, locus YML032C, strain rad52, stronger effect = lower value 0.938 | S. cerevisiae deletion strains, locus YML120C, strain ndi1, stronger effect = lower value 1.02 | S. cerevisiae deletion strains, locus YML124C, strain tub3, stronger effect = lower value 0.993 | S. cerevisiae deletion strains, locus YMR058W, strain fet3, stronger effect = lower value 0.961 | S. cerevisiae deletion strains, locus YMR078C, strain ctf18, stronger effect = lower value 0.994 | S. cerevisiae deletion strains, locus YMR125W, strain sto1, stronger effect = lower value 0.993 | S. cerevisiae deletion strains, locus YMR129W, stronger effect = lower value 1 | S. cerevisiae deletion strains, locus YMR205C, strain PFK2, stronger effect = lower value 1.02 | S. cerevisiae deletion strains, locus YMR223W, strain ubp8, stronger effect = lower value 0.97 | S. cerevisiae deletion strains, locus YMR231W, strain pep5, stronger effect = lower value 0.993 | S. cerevisiae deletion strains, locus YMR307W, strain GAS1, stronger effect = lower value 1.01 | S. cerevisiae deletion strains, locus YNL067W, strain RPL9B, stronger effect = lower value 1.01 | S. cerevisiae deletion strains, locus YNL071W, strain lat1, stronger effect = lower value 0.99 | S. cerevisiae deletion strains, locus YNL128W, strain TEP1, stronger effect = lower value 1.03 | S. cerevisiae deletion strains, locus YNL153C, strain GIM3, stronger effect = lower value 1.01 | S. cerevisiae deletion strains, locus YNL183C, strain NPR1, stronger effect = lower value 0.919 | S. cerevisiae deletion strains, locus YNL209W, strain ssb2, stronger effect = lower value 0.994 | S. cerevisiae deletion strains, locus YNL233W, strain BNI4, stronger effect = lower value 0.998 | S. cerevisiae deletion strains, locus YNL248C, strain rpa49, stronger effect = lower value 0.967 | S. cerevisiae deletion strains, locus YNL250W, strain rad50, stronger effect = lower value 0.97 | S. cerevisiae deletion strains, locus YNL271C, strain bni1, stronger effect = lower value 0.999 | S. cerevisiae deletion strains, locus YNL298W, strain CLA4, stronger effect = lower value 0.986 | S. cerevisiae deletion strains, locus YNL307C, strain MCK1, stronger effect = lower value 0.995 | S. cerevisiae deletion strains, locus YNL322C, strain KRE1 (second series), stronger effect = lower value 0.997 | S. cerevisiae deletion strains, locus YNR049C, strain mso1, stronger effect = lower value 0.995 | S. cerevisiae deletion strains, locus YNR052C, strain pop2, stronger effect = lower value 0.989 | S. cerevisiae deletion strains, locus YOL006C, strain TOP1, stronger effect = lower value 1.06 | S. cerevisiae deletion strains, locus YOL012C, strain htz1 0.96 | S. cerevisiae deletion strains, locus YOL147C, strain pex11, stronger effect = lower value 0.988 | S. cerevisiae deletion strains, locus YOR001W, strain rrp6, stronger effect = lower value 1.01 | S. cerevisiae deletion strains, locus YOR061W, strain CKA2, stronger effect = lower value 0.994 | S. cerevisiae deletion strains, locus YOR069W, strain VPS5, stronger effect = lower value 1 | S. cerevisiae deletion strains, locus YOR070C, strain gyp1, stronger effect = lower value 0.998 | S. cerevisiae deletion strains, locus YOR080W, strain dia2, stronger effect = lower value 1.01 | S. cerevisiae deletion strains, locus YOR083W, strain WHI5, stronger effect = lower value 0.963 | S. cerevisiae deletion strains, locus YOR106W, strain vam3, stronger effect = lower value 0.983 | S. cerevisiae deletion strains, locus YOR136W, strain idh2, stronger effect = lower value 0.984 | S. cerevisiae deletion strains, locus YOR144C, strain elg1, stronger effect = lower value 0.989 | S. cerevisiae deletion strains, locus YOR184W, strain ser1, stronger effect = lower value 0.989 | S. cerevisiae deletion strains, locus YOR231W, strain MKK1, stronger effect = lower value 0.95 | S. cerevisiae deletion strains, locus YOR265W, strain rbl2, stronger effect = lower value 0.996 | S. cerevisiae deletion strains, locus YOR270C, strain vph1, stronger effect = lower value 0.972 | S. cerevisiae deletion strains, locus YOR290C, strain snf2, stronger effect = lower value 0.986 | S. cerevisiae deletion strains, locus YOR316C, strain cot1, stronger effect = lower value 0.992 | S. cerevisiae deletion strains, locus YPL051W, strain arl3, stronger effect = lower value 0.966 | S. cerevisiae deletion strains, locus YPL078C, strain atp4, stronger effect = lower value 0.991 | S. cerevisiae deletion strains, locus YPL106C, strain sse1, stronger effect = lower value 0.956 | S. cerevisiae deletion strains, locus YPL240C, strain hsp82, stronger effect = lower value 1.01 | S. cerevisiae deletion strains, locus YPL241C, strain CIN2, stronger effect = lower value 1.01 | S. cerevisiae deletion strains, locus YPL256C, strain CLN2, stronger effect = lower value 0.982 | S. cerevisiae deletion strains, locus YPR119W, strain clb2, stronger effect = lower value 0.987 | S. cerevisiae deletion strains, locus YPR141C, strain kar3, stronger effect = lower value 0.993 | S. cerevisiae deletion strains, locus YPR163C, strain tif3, stronger effect = lower value 0.992 | S. cerevisiae deletion strains, locus YPR167C, strain met16, stronger effect = lower value 0.987 | S. cerevisiae deletion strains, strain wtn01, stronger effect = lower value 0.97 | S. cerevisiae strains, strain wild type, stronger effect = lower value 1.03
